Screens from PubChem.
Hits are enriched below; roughly 22% of the tested compounds scored in any of these assays.
CYP2C19 activ: activators of human cytochrome P450 2C19; recombinant CYP2C19, luciferin-H EGE luminescence; stronger effect = higher value; 0 = fully inhibited enzyme, 1 = untreated enzyme; activation factor at 5 µM; 96,000 tested, under 10 active; P33261;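 active = activation factor of at least 2 at 5 µM in the primary screen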;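 note: 0 = wells with 2.5 mM tranylcypromine and 1 = vehicle-only wells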
E-sel TNF inh: TNF alpha driven E-selectin expression inhibition. inhibition, % at 2 µM. HUVEC TNFa-induced E-selectin immunofluorescence, high content. hit rate 0.71% among 120,000;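 active = inhibition above the batch mean plus 3 SD, and confirmed as a hit on visual image review, cut at about 43% in these data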;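 note: 0% = TNF-stimulated DMSO wells and 100% = unstimulated control wells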
CYP2C19 inhib: human CYP2C19 inhibition. inhibition, % at 5 µM. hit rate 21% among 96,000. CYP2C19 Supersomes, luciferin-H EGE luminescence, 30 min. P33261;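 active = CYP2C19 inhibition above a set limit at 5 µM in the primary screen, cut at about 50% in these data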;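 note: plate controls were negative control wells for no effect and 2.5 mM tranylcypromine positive control for full effect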
CYP2C9 inh: blocks human cytochrome P450 2C9; P11712; CYP2C9 Supersomes, luciferin-H conversion, luminescence; inhibition, % at 5 µM; hit rate 20% among 96,000; AID 777;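 active = blocking of liver enzyme CYP2C9 beyond about 50% at 5 µM, limit read from the data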
Target sequence (P11712 whole entry, looked up): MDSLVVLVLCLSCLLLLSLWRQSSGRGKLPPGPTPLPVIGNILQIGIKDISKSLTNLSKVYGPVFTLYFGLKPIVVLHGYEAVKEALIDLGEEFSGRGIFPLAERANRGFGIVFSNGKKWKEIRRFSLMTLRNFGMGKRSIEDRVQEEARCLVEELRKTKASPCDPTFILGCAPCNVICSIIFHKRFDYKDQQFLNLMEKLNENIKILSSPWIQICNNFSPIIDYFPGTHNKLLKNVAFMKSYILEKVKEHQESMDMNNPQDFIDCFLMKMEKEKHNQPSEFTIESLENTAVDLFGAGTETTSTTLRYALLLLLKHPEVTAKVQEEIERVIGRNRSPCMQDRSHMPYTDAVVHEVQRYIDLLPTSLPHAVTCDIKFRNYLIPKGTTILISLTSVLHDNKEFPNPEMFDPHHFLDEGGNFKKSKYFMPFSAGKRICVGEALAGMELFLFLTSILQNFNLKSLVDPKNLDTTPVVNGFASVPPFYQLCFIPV
CYP2C9 activ: increases human cytochrome P450 2C9 activity. hit rate 1.4% among 96,000. recombinant CYP2C9, luciferin-H conversion, luminescence; stronger effect = higher value; factor 1 = untreated enzyme, 0 = blocked. activation factor at 5 µM;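 active = activation factor of 2 or more for CYP2C9 at a 5 µM dose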;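 note: 0 = sulfaphenazole-blocked wells and 1 = vehicle-only wells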
cytoskel mod: alters cytoskeleton assembly in HUVEC cells | HUVEC TNFa F-actin phalloidin imaging, high content | inhibition, % at 2 µM | hit rate 0.18% among 91,000;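 active = inhibition above the batch mean plus 3 SD and confirmed as a hit by visual image inspection, cut at about 30% in these data, passing the limit was not always enough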
* hit, by the source's call; . = not tested or not shown.

SMILES | CYP2C19 activ | E-sel TNF inh | CYP2C19 inhib | CYP2C9 inh | CYP2C9 activ | cytoskel mod
COc1ccc(N2CCN(C(c3cccs3)c3nnnn3C3CCCC3)CC2)cc1 (stereo not given) | 0.7 | -18.4 | 28.9 | 64.2* | 0.4 | 13.4
Cc1ccc(C(=O)NC(=S)Nc2ccc(S(=O)(=O)N(C)c3ccccc3)cc2)cc1 | 1 | 15.4 | 4.9 | 5.2 | 0.9 | -0.6
CCOc1[nH]n(-c2ccc(Cl)cc2)c(=O)c1C=Nc1ccc(Cl)cc1 | 1 | 6.8 | 2.2 | 5.7 | 0.9 | 9.8
CSc1nc2ccc(NS(=O)(=O)c3ccc4c(c3)OCCO4)cc2s1 | 0 | 13.9 | 100.4* | 84.5* | 0.2 | .
CCOC(=O)c1c(NC(=O)CSc2nnnn2-c2ccccc2)sc2c1CCC(C)C2 (stereo not given) | 0.7 | 0.5 | 29.1 | 80.7* | 0.2 | 10.3
CCCN1CCN(c2nc3c([nH]2)c(=N)ncn3CC(O)CO)CC1 (stereo not given) | 1 | -19.8 | 1.0 | 10.1 | 0.9 | 4.3
CCN(CC)S(=O)(=O)c1ccc(NC(=O)c2ccccc2N(C)S(C)(=O)=O)cc1 | 0.9 | 13.3 | 6.3 | 61.3* | 0.4 | -9.8
COc1ccc(-c2cc(C(N)=O)nc(N3CCCCCC3)n2)cc1 | 0.9 | . | 5.3 | 25.8 | 0.7 | -24.4
Cc1nn(Cc2ccccc2)c2sc(C(=O)N3CCN(Cc4ccc5c(c4)OCO5)CC3)cc12 | 0.6 | 3.1 | 39.3 | 66.7* | 0.3 | -17.0
Cc1ccccc1OCCCC(=O)Nc1ccccc1C(F)(F)F | 0.7 | -9.9 | 32.4 | -121.6 | 2.2* | -22.4
COc1ccc(NC(=O)C(=O)NNC(=O)c2cccs2)c(OC)c1 | 0.9 | 28.2 | 9.4 | 0.1 | 1 | -5.2
COC(=O)c1cnn(-c2cc(Oc3cccc(C)c3)ncn2)c1N | 0.7 | 41.3 | 34.7 | 69.9* | 0.3 | 0.1
COC(=O)C1=C(C)N(c2ccc(C(=O)OC)cc2)C(=O)C1 | 0.8 | -1.3 | 20.5 | 18.5 | 0.8 | 0.5
CCC(C)[C@H](NC(=O)NCc1ccccc1Cl)C(=O)O (stereo not given in full) | 0.8 | . | 22.5 | 29.2 | 0.7 | -28.0
CCC1CCCCN1C(=O)CSc1nnc(CNC(=O)c2cc(OC)c(OC)c(OC)c2)o1 (stereo not given) | 0.9 | 15.6 | 6.5 | 30.5 | 0.7 | -6.9
Cc1cc(C)cc(N(CC(=O)NCc2ccc3c(c2)OCO3)C(=O)CCC(=O)Nc2ccccn2)c1 | 0.4 | 8.0 | 57.7* | 49.3 | 0.5 | 9.9
Cc1ccc(NC(=O)CSC2=Nc3ccccc3C3CC=NN23)c(C)c1 (stereo not given) | 0.1 | 14.8 | 92.9* | 37.4 | 0.6 | -26.6
COc1ccc(-c2ccc(-c3nnc(-c4ccncc4)o3)cc2)cc1 | 0.5 | -19.2 | 52.9* | 35.0 | 0.7 | .
COc1ccc(-n2cnnc2SCc2csc(-c3ccccc3)n2)cc1 | 0.3 | . | 74.7* | 27.2 | 0.7 | .
COc1ccc(C2(C(=O)NCc3ccco3)CCCC2)cc1OC | 0.8 | -2.4 | 23.3 | -2.8 | 1 | 7.4
CC(NC(=O)CCSc1nc(-c2ccc3c(c2)OCO3)cc(C(F)(F)F)n1)c1ccccc1 (stereo not given) | 0.2 | -9.7 | 80.7* | 83.4* | 0.2 | -18.9
CC(NC(=O)CN1C(=O)COc2ccccc21)c1ccccc1 (stereo not given) | 0.1 | -22.9 | 88.6* | -116.5 | 2.2* | .
COc1ccccc1CN(Cc1cc2cc(C)ccc2[nH]c1=O)Cc1nnnn1CC1CCCO1 (stereo not given) | 0.8 | 4.8 | 24.3 | 56.5* | 0.4 | 5.6
Cn1c(=O)[nH]c(=O)c2c1nc(N1CCN(Cc3ccccc3)CC1)n2CCCc1ccccc1 | 0.1 | . | 87.6* | 31.3 | 0.7 | -58.2
c1cc2ccc3ccc(CN4CCOCC4)c4ccc(c1)c2c34 | 0.3 | -10.9 | 73.8* | -48.0 | 1.5 | -7.9
SMILES | CYP2C19 activ | E-sel TNF inh | CYP2C19 inhib | CYP2C9 inh | CYP2C9 activ | cytoskel mod
CC1(C(=O)CSc2nc3ccccc3s2)CCC(=O)O1 (stereo not given) | 0.8 | -18.7 | 22.0 | 2.6 | 1 | 0.9
CCn1c(C)cc2c(c1=O)C(c1ccncc1)C(C#N)=C(N)O2 (stereo not given) | 0.7 | . | 30.8 | 43.3 | 0.6 | .
CCN(C(=O)c1ccccc1Cl)c1ccccc1 | 0.4 | -6.8 | 62.1* | 3.9 | 1 | 12.4
CCOC(=O)c1cccc(NC(=O)/C(=C\c2ccccc2)NC(=O)c2ccccc2Cl)c1 | 1.1 | 47.6 | -5.2 | 56.4* | 0.4 | 17.8
CCN(CC)CCOc1c(Br)ccc2c1sc1nc3n(c(=O)c12)CCC3 | 0.2 | . | 83.8* | 15.1 | 0.8 | -15.7
COc1ccccc1C(=O)NNC1=C(C(=O)C(F)(F)F)CCC1 | 0.9 | -50.9 | 5.9 | 21.1 | 0.8 | -27.2
Cc1nc2c([nH]c3ccc(Br)cc32)s1 | 1 | 20.9 | 2.3 | -10.2 | 1.1 | 3.4
CN(C)CCCNC(=O)C1CCNCC1 | 1 | 4.3 | 4.8 | -0.6 | 1 | .
COC(=O)C1=C(C)N(C)C(=O)NC1c1cc(Cl)c(O)c(OC)c1 (stereo not given) | 0.6 | -19.4 | 36.5 | 56.1* | 0.4 | .
CCNC(=O)/C(=C\c1ccccc1)NC(=O)/C=C/c1ccccc1 | . | 12.2 | . | . | . | .
COc1ccc(Br)cc1CN(C)CC(=O)Nc1c(Cl)cccc1Cl | . | 67.8* | . | . | . | .
Cn1c(CNS(=O)(=O)c2ccc(Cl)cc2)n[nH]c1=S | 0.9 | -21.6 | 10.2 | 21.6 | 0.8 | -12.6
CCc1ccccc1OCc1nnc(N)s1 | 0.6 | -45.3 | 35.4 | -25.8 | 1.3 | .
Cc1ccc(-c2cc(C(=O)NCc3ccccn3)no2)cc1 | 0.5 | 16.1 | 45.7 | 47.3 | 0.5 | 77.3*
Cc1cc(C)n(-c2nc3ccccc3c(=O)n2OCCOc2ccccc2)n1 | . | 4.2 | . | . | . | 3.4
Cc1ccc(C(=O)Nc2cccnc2)cc1NC(=O)c1ccco1 | 1.1 | 19.5 | -5.5 | 54.3* | 0.5 | 7.1
Cc1ccc(CN(Cc2cccnc2)C(=O)CN2C(=O)COc3ccccc32)o1 | 0 | -15.2 | 95.1* | 67.3* | 0.3 | -78.8
CCC(=O)N1CCc2cc(S(=O)(=O)CCC(=O)NCCc3ccccc3)ccc21 | 0.7 | 17.3 | 35.0 | 50.5* | 0.5 | .
Cc1nn(Cc2ccc(C(=O)NC(C)(C)C)o2)c(C)c1Br | 0.5 | . | 50.1* | 30.2 | 0.7 | 8.8
CCCCn1c(-c2ccccc2)nc2c(=O)n(C)c(=O)[nH]c21 | 1 | 26.4 | -0.6 | 66.7* | 0.3 | -27.6
CC1CCN(C(=O)c2cc(F)c(F)cc2Cl)CC1 | . | -14.9 | . | . | . | -0.5
